Experimental data: PubChem BioAssay
Numbered stars: 1 amine (or outer) side, 2 acyl side, 3 side chain; on linkers, the order of the positions; unused ones are H or OH. Bridge positions count the residues as written; N and C are the ends. Square brackets hold non-standard residues; d marks the D form. Side chains are listed from the residue outwards. Peptide text beside a SMILES is read from it. * marks the point of attachment. ξ: configuration not given here. ΔAla(E,3-NHCONH2) = NC(=O)N/C=C(/N)C(=O)O; X1 = NC1=NCCC(C(N[*:1])C(=O)[*:2])N1; Heptanoyl(6-Me) = CC(C)CCCCC(=O)*; X2 = CCC(C)C(N)C1=NC(C(=O)*)CS1; ξβ3hOrn = NCCCC(N)CC(=O)*; Orn = NCCC[CH](N)C(=O)O; Dab = NCC[CH](N)C(=O)O; Dap = NC[CH](N)C(=O)O

test: viability loss with induced miR-34 in A549 – imaging, A549 dox-inducible miR-34, nuclei and caspase counts, primary screen (AID 1347080); conditions: A549 miR-34 inducible, Hoechst nuclei count, 48 h; measured here: relative caspase fold change +Dox/-Dox; note: test concentration not given here

Compound	fold change
CCCCC(=O)O[C@]1(C(=O)CO)CCC2C3CCC4=CC(=O)CC[C@]4(C)C3[C@@H](O)C[C@@]21C (stereo not given in full)	3.05
CCCCC/C=C/CCC(=O)N[C@H]1[C@H](Oc2c3cc4cc2Oc2ccc(cc2Cl)[C@@H](O[C@@H]2O[C@H](CO)[C@@H](O)[C@H](O)[C@H]2NC(C)=O)[C@@H]2NC(=O)[C@H](NC(=O)[C@@H]4NC(=O)[C@H]4NC(=O)C(Cc5ccc(c(Cl)c5)O3)NC(=O)[C@H](N)c3ccc(O)c(c3)Oc3cc(O)cc4c3)c3ccc(O)c(c3)-c3c(OC4O[C@H](CO)[C@@H](O)[C@H](O)[C@@H]4O)cc(O)cc3[C@@H](C(=O)O)NC2=O)O[C@H](CO)[C@@H](O)[C@@H]1O (stereo not given in full)	5.67
CC(C)(C)NCC(O)COc1cccc2c1CCCC2=O (stereo not given)	2.71
CC(C)CCCC(C)[C@H]1CCC2C3CC=C4C[C@@H](O)CC[C@]4(C)C3CC[C@@]21C (stereo not given in full)	2.49
CCC(=O)OCC(=O)[C@@]1(OC(=O)CC)[C@@H](C)CC2C3CCC4=CC(=O)C=C[C@]4(C)C3(F)[C@@H](O)C[C@@]21C (stereo not given in full)	2.62
CC(=O)Nc1ccc(S(=O)(=O)Nc2onc(C)c2C)cc1	5
CO/N=C(\C(=O)NC1C(=O)N2C(C(=O)OCOC(=O)C(C)(C)C)=C(/C=C\c3scnc3C)CSC12)c1csc(N)n1 (stereo not given)	4.33
CC1C/C=C/C=C/C=C/C=C/C(O[C@@H]2O[C@H](C)[C@@H](O)[C@H](N)[C@@H]2O)CC2OC(O)(CC(O)CC3OC3/C=C/C(=O)O1)CC(O)C2C(=O)O (stereo not given in full)	2.95
C[C@]12CCC(=O)C=C1C=CC1C2CC[C@@]2(C)C1CC[C@@]21CCC(=O)O1 (stereo not given in full)	1.44
CC(C)c1c(C(=O)c2ccccc2)c(-c2ccccc2)c(-c2ccc(F)cc2)n1CC[C@@H](O)C[C@@H](O)CC(=O)O	3.4
CC(CCC(=O)O)[C@H]1CCC2C3C(=O)C[C@@H]4CC(=O)CC[C@]4(C)C3CC(=O)[C@@]21C (stereo not given in full)	1.77
CC(=O)Nc1cc2ccccc2oc1=O	0.792
CCCCCCCCCCC[C@@H](C[C@H]1OC(=O)[C@H]1CCCCCC)OC(=O)[C@@H](CC(C)C)NC=O	2
CC(=O)OCC(=O)[C@@]12OC(C)(C)O[C@@H]1CC1C3C[C@H](F)C4=CC(=O)C=C[C@]4(C)[C@@]3(F)[C@@H](O)C[C@@]12C (stereo not given in full)	0.979
CC[C@@H]1OC(=O)C[C@@H](O)[C@H](C)[C@@H](O[C@@H]2O[C@H](C)[C@@H](O)[C@H](N(C)C)[C@H]2O)[C@@H](CCN2C[C@H](C)C[C@H](C)C2)C[C@@H](C)C(=O)/C=C/C(C)=C\[C@@H]1CO[C@@H]1O[C@H](C)[C@@H](O)[C@@H](OC)[C@H]1OC	3.65
O=C(OC[C@H]1O[C@H](OC(=O)c2cc(O)c(O)c(OC(=O)c3cc(O)c(O)c(O)c3)c2)[C@H](OC(=O)c2cc(O)c(O)c(OC(=O)c3cc(O)c(O)c(O)c3)c2)[C@@H](OC(=O)c2cc(O)c(O)c(OC(=O)c3cc(O)c(O)c(O)c3)c2)[C@@H]1OC(=O)c1cc(O)c(O)c(OC(=O)c2cc(O)c(O)c(O)c2)c1)c1cc(O)c(O)c(OC(=O)c2cc(O)c(O)c(O)c2)c1	1.46
CC(C)C1CCC(C(=O)N[C@@H](Cc2ccccc2)C(=O)O)CC1 (stereo not given in full)	4.55
CCC(C)C(=O)O[C@H]1C[C@H](O)C=C2C=C[C@H](C)[C@H](CC[C@@H](O)C[C@@H](O)CC(=O)O)C21 (stereo not given in full)	5.53
CCC(C)C1NC(=O)C(CCN)NC(=O)C(NC(=O)C(CCN)NC(=O)C(NC(=O)C(CCN)NC(=O)CCCCC(C)C)C(C)O)CCNC(=O)C(C(C)O)NC(=O)C(CCN)NC(=O)C(CCN)NC(=O)C(C(C)CC)NC1=O (stereo not given) ({Heptanoyl(6-Me)}-[Dab]T[Dab][Dab][Dab]II[Dab][Dab]T; lactam 4-C; configuration not given here)	3.33
CC1=C(C(=O)O)N2C(=O)[C@@H](NC(=O)[C@H](N)C3=CCC=CC3)C2SC1 (stereo not given in full)	4.9

Compound	fold change
OC[C@@H](O)C(O[C@@H]1O[C@H](CO)[C@H](O)[C@H](O)[C@H]1O)[C@H](O)[C@@H](O)CO (stereo not given in full)	4.32
NCCCC(N)CC(=O)NCC1NC(=O)C(CO)NC(=O)C(N)CNC(=O)C(C2CCN=C(N)N2)NC(=O)/C(=C\NC(N)=O)NC1=O (stereo not drawn) (H-[Dap]S[Dap](ξβ3hOrn)[ΔAla(E,3-NHCONH2)][X1]; lactam 1-C; configuration not given here)	1.07
COCC1=C(C(=O)OC(C)OC(=O)OC(C)C)N2C(=O)[C@@H](NC(=O)/C(=N/OC)c3csc(N)n3)[C@H]2SC1 (stereo not given in full)	3.66
C#C[C@]1(OC(C)=O)CCC2C3CCC4=C/C(=N/O)CCC4C3CC[C@@]21CC (stereo not given in full)	2.93
CCC(C)C(N)C1=NC(C(=O)NC(CC(C)C)C(=O)NC(CCC(=O)O)C(=O)NC(C(=O)NCCCCC2NC(=O)C(CC(N)=O)NC(=O)C(CC(=O)O)NC(=O)C(Cc3cnc[nH]3)NC(=O)C(Cc3ccccc3)NC(=O)C(C(C)CC)NC(=O)C(CCCN)NC2=O)C(C)CC)CS1 (stereo not drawn) (cyclo(DNK([Ile-Glu-Leu-X2])[Orn]IFH); configuration not given here)	0.994
C[N+](C)(C)CCOP(=O)([O-])OP(=O)(O)OC[C@H]1OC(n2ccc(N)nc2=O)[C@H](O)[C@@H]1O (stereo not given in full)	4.71
CCN[C@@H]1C[C@H](N)[C@@H](O[C@H]2OC(CN)=CC[C@H]2N)[C@H](O)[C@H]1OC1OC[C@](C)(O)[C@H](NC)[C@H]1O (stereo not given in full)	6.26
C[C@]12C=CC(=O)C=C1CCC1C2[C@@H](O)C[C@@]2(C)C1CC[C@]2(O)C(=O)COC(=O)CCC(=O)O (stereo not given in full)	2.28
O=C(N[C@@H](CO)[C@H](O)c1ccc([N+](=O)[O-])cc1)C(Cl)Cl	1.84
N[C@H](Cc1cc(I)c(Oc2ccc(O)c(I)c2)c(I)c1)C(=O)O	1.64
NC(Cc1c[nH]c2ccccc12)C(=O)O (stereo not given)	2.24
O=C(O)C1=C(CSc2nnnn2CS(=O)(=O)O)CS[C@@H]2C(NC(=O)[C@H](O)c3ccccc3)C(=O)N12 (stereo not given in full)	4.26
O=C1O[C@H](C(O)CO)C(O)=C1O (stereo not given in full)	4.48
CC1=C(C(=O)O)N2C(=O)[C@@H](NC(=O)C(N)c3ccc(O)cc3)[C@H]2SC1 (stereo not given in full)	3.02
C=C1CC[C@H](O)C/C1=C/C=C1\CCCC2(C)C1CCC2C(C)CCCC(C)C (stereo not given in full)	2.89
CC(=O)c1cc2ccccc2oc1=O	1.42
CCc1cc(Cl)c(OC)c(C(=O)NCC2CCCN2CC)c1O (stereo not given)	0.822
OC[C@H]1OC([S-])[C@H](O)[C@@H](O)[C@@H]1O.[Au+] (stereo not given in full)	2.52
CC(C)(O/N=C(\C(=O)N[C@@H]1C(=O)N2C(C(=O)[O-])=C(C[n+]3ccccc3)CSC12)c1csc(N)n1)C(=O)O (stereo not given in full)	3.92
C[C@H]1O[C@@H](O[C@H]2[C@@H](O)C[C@H](O[C@H]3[C@@H](O)C[C@H](O[C@H]4CC[C@]5(C)C6CC[C@]7(C)[C@@H](C8=CC(=O)OC8)CC[C@]7(O)C6CC[C@@H]5C4)O[C@@H]3C)O[C@@H]2C)C[C@H](O)[C@@H]1O (stereo not given in full)	1.53
